# Calls of active or inactive are those of the source.
# Experiments:
# [1] = system: PRMT1 (protein arginine N-methyltransferase 1); assay: small molecules binding arginine methyltransferase PRMT1 – biochemical, small-molecule microarray, 635 nm fluorescence, primary screen (AID 1088); details: higher = more signal;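 further: binding of Prmt1 protein to compounds spotted on small-molecule microarray slides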
# [2] = growth effects on S. cerevisiae YJM789 – YJM789 clinical isolate, OD600, 24 h, basal, primary screen (AID 1089); details: higher = more signal, called active from +8 up or from −8 down;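 further: growth of clinical yeast isolate S. cerevisiae YJM 789 seeded 1000 cells per well; test concentration not given here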
# [3] = S. pombe growth modifiers, basal conditions – strain 972, OD600, 24 h, no modulator, primary screen (AID 1090);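 further: basal condition with compound alone and no growth modifier present; test concentration not given here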; details: S. pombe 972 growth, higher = more signal, called active from +8 up or from −8 down
# [4] = budding yeast growth modifiers under rapamycin – strain BY4716, OD600, 96 h, primary screen (AID 1091); further: test concentration not given here; details: S. cerevisiae BY4716 + rapamycin, higher = more signal, called active from +8 up or from −8 down
# [5] = target: Torsin-1A-interacting protein 2 (Homo sapiens) (UniProt Q8NFQ8); assay: small molecules binding lysate-expressed LULL1 – cell lysate, human LULL1 lysate, 635/667 nm fluorescence, primary screen (AID 1092); details: small-molecule microarray, hLULL1 lysate binding, 635 nm fluorescence; higher = more signal;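 further: probe is lysate of COS7 cells overexpressing human LULL1; score merges per-feature 667 nm fluorescence with signal-to-noise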
# Chain of Torsin-1A-interacting protein 2 (Homo sapiens) (Q8NFQ8 whole entry, looked up): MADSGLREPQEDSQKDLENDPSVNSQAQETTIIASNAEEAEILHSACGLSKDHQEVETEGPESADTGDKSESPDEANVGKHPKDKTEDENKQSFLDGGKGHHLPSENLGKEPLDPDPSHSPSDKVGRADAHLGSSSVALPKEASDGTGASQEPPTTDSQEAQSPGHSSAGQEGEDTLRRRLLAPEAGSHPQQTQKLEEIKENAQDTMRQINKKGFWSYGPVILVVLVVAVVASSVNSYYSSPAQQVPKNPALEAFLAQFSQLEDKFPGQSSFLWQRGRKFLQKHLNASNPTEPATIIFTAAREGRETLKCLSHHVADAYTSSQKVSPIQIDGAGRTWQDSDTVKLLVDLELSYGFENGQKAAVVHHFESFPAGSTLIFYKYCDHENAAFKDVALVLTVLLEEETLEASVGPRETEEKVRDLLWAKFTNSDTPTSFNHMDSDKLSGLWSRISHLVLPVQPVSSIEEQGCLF
# [6] = optical density change of DRC41 E. coli – strain DRC41, OD650, 24 h, E. coli filamentation project, primary screen (AID 1093);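 further: MC1000 strain lacking acrAB efflux and sulA so SOS filamentation is blocked; test concentration not given here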; details: E. coli DRC41 growth, higher = more signal, called active from +8 up or from −8 down
# [7] = probe aLefty2 binding to arrayed compounds – biochemical, biotinylated probe, 635/667 nm fluorescence, primary screen (AID 1094); details: small-molecule microarray, higher = more signal;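 further: score merges spot fluorescence near 667 nm with spot signal-to-noise ratio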
# [8] = system: Noggin (protein binding on small-molecule microarray); assay: small molecules binding Noggin protein – biochemical, 635/667 nm fluorescence, primary screen (AID 1095); details: 635 nm fluorescence, higher = more signal;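 further: score merges 667 nm feature fluorescence with signal to noise over triplicate slides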
# [9] = target: Neurogenic locus notch homolog protein 3 (Homo sapiens) (UniProt Q9UM47); assay: small molecules binding NOTCH3 protein – biochemical, 635/667 nm fluorescence, primary screen (AID 1096); details: small-molecule microarray, 635 nm fluorescence, higher = more signal
# Chain of Neurogenic locus notch homolog protein 3 (Homo sapiens) (Q9UM47 whole entry, looked up): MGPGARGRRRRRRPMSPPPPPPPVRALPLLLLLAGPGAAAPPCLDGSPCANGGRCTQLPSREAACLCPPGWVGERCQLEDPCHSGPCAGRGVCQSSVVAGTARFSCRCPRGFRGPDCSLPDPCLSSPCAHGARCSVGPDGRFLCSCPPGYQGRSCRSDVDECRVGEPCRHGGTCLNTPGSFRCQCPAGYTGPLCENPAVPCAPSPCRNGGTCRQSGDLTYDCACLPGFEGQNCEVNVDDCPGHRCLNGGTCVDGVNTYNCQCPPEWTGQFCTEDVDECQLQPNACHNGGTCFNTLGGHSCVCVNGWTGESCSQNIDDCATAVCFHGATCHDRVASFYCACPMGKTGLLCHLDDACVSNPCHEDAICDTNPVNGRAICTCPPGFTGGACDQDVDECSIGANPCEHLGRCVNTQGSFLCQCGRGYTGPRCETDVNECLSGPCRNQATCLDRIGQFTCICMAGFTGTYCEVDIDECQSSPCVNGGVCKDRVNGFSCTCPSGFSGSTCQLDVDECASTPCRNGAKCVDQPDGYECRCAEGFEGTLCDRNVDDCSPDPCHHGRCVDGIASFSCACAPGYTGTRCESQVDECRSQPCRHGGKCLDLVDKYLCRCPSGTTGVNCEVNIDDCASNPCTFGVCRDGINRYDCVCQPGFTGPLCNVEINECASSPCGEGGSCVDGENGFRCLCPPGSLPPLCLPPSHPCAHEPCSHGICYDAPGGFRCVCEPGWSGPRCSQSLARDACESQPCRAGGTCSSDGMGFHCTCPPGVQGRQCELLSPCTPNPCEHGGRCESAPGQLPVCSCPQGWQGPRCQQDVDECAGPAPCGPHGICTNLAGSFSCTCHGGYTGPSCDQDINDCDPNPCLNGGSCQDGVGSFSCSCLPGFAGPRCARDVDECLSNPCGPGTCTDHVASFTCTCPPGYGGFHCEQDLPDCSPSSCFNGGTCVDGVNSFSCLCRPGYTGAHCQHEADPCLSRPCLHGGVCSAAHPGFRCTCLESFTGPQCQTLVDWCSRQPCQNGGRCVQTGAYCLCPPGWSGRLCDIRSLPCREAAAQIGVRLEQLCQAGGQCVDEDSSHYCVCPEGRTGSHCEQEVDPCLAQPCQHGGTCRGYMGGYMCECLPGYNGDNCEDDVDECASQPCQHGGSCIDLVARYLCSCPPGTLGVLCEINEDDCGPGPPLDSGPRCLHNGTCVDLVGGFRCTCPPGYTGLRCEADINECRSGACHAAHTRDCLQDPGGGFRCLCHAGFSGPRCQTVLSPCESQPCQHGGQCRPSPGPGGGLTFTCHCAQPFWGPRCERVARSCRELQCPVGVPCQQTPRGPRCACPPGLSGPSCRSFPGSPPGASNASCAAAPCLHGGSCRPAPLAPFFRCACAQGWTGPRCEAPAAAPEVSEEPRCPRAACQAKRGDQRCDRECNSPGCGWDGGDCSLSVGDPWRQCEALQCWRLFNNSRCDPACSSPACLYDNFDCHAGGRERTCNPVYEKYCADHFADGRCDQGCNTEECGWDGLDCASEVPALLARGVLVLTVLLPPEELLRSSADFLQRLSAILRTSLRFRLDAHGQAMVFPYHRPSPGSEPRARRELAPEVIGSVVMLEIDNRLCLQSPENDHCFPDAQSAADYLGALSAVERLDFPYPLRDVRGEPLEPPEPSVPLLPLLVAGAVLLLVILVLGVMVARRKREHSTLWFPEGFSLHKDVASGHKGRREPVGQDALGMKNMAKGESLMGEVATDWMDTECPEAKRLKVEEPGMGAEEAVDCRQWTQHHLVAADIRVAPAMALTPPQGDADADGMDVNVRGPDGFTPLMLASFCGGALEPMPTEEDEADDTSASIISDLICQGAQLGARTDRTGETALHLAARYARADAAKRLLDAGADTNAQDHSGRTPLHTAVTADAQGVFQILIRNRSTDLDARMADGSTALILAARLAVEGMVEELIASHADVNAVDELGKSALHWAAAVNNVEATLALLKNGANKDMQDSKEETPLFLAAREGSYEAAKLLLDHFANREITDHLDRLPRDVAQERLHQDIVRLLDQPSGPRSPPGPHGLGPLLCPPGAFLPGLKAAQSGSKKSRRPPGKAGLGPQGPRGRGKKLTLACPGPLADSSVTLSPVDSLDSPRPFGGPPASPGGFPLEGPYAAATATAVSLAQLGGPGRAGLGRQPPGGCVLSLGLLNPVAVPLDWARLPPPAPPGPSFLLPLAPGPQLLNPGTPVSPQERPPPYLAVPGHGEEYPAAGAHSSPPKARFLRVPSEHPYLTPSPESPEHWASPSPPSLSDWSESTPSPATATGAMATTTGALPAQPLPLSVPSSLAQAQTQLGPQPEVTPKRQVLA
# [10] = probe aEGFR binding to arrayed compounds – biochemical, biotinylated probe, 635/667 nm fluorescence, primary screen (AID 1097); details: small-molecule microarray, higher = more signal;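 further: probe is a biotinylated anti-EGFR antibody binding compounds printed on slides; score combines fluorescence near 667 nm and signal to noise of each spot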
# [11] = system: Plasmodium falciparum Sir2 (PF13_0152, Sir2A); assay: Plasmodium falciparum Sir2A binding compounds – biochemical, small-molecule microarray, 635 nm fluorescence, primary screen (AID 1098); details: fluorescence 635 nm, higher = more signal;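 further: score merges spot fluorescence intensity with its signal-to-noise ratio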
# [12] = probe aDKK1 binding to arrayed compounds – biochemical, biotinylated probe, 635/667 nm fluorescence, primary screen (AID 1099); details: small-molecule microarray, higher = more signal;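 further: score merges 667nm spot fluorescence with signal to noise across triplicate slides; reference of the scale not given here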
# [13] = probe aCHRDL2 binding to arrayed compounds – biochemical, biotinylated probe, 635/667 nm fluorescence, primary screen (AID 1100); details: small-molecule microarray, higher = more signal
# [14] = change in splice reporter luminescence, either direction, cell-based, HEK293, spliceosome inhibition project, primary screen (AID 1101); details: HEK293 splicing luciferase reporter, 24 h, higher = more signal, called active from +8 up or from −8 down;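 further: HEK293 cells carrying a splicing-competent luciferase reporter gene; test concentration not given here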
# [15] = target: Fibroblast growth factor 10 (Homo sapiens) (UniProt O15520); assay: compounds binding fibroblast growth factor 10 – biochemical, small-molecule microarray, 635 nm fluorescence, primary screen (AID 1102); details: FGF10 binding, fluorescence 635 nm, higher = more signal
# Chain of Fibroblast growth factor 10 (Homo sapiens) (O15520 whole entry, looked up): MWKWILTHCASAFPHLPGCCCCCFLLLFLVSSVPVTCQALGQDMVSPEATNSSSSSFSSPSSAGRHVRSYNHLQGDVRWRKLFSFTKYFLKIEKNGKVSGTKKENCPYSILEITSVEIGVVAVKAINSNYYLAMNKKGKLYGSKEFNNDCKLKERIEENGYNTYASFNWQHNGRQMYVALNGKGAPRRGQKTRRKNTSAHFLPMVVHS
# [16] = system: glycogen synthase kinase-3 (GSK3A per assay name; protocol says GSK3B); assay: compounds binding glycogen synthase kinase-3 – biochemical, small-molecule microarray, 635 nm fluorescence, GSK3A, primary screen (AID 1103); details: fluorescence 635 nm, higher = more signal; further: the record names both GSK3A and GSK3B
# [17] = target: Epidermal growth factor receptor (Homo sapiens) (UniProt P00533); assay: compounds binding epidermal growth factor receptor – biochemical, small-molecule microarray, 635 nm fluorescence, primary screen (AID 1104); details: EGFR binding, higher = more signal;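 further: score merges 667 nm emission intensity with spot signal to noise over triplicate slides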
# Chain of Epidermal growth factor receptor (Homo sapiens) (P00533 whole entry, looked up): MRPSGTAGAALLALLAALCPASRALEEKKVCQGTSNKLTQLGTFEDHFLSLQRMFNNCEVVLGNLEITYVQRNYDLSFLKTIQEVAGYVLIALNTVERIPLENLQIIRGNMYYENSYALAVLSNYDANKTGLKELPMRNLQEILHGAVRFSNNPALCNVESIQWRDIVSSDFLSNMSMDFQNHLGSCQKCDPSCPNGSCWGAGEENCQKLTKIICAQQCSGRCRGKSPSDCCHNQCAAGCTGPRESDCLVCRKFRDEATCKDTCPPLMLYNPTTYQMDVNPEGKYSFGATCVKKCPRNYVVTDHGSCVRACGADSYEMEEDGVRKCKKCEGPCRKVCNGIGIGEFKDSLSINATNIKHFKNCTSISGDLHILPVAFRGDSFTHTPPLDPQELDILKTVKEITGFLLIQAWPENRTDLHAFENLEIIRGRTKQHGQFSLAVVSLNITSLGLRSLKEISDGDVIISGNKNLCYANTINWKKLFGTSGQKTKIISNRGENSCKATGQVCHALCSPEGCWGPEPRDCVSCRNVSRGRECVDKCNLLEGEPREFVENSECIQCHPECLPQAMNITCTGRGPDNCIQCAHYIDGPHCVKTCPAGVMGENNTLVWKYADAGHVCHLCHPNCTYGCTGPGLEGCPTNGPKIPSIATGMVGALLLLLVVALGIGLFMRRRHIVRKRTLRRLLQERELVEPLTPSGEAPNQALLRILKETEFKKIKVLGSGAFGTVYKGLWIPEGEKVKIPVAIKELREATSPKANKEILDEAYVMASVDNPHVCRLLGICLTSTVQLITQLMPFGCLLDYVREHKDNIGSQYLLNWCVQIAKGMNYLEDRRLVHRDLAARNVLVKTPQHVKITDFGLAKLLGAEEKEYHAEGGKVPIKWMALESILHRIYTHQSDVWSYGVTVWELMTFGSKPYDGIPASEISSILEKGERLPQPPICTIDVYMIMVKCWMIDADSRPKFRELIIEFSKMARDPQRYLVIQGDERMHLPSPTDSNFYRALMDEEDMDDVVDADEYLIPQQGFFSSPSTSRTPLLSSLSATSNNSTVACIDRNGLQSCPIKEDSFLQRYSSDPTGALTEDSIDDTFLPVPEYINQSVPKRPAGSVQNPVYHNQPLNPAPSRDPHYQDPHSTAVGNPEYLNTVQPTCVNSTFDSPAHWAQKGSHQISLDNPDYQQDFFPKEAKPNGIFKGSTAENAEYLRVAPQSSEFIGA
# [18] = target: Follistatin-related protein 3 (Homo sapiens) (UniProt O95633); assay: compounds binding follistatin-related protein 3 – biochemical, small-molecule microarray, 635 nm fluorescence, primary screen (AID 1105); details: FSTL3 binding, higher = more signal;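 further: score merges emission near 667 nm and signal to noise per printed spot across three slides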
# Chain of Follistatin-related protein 3 (Homo sapiens) (O95633 whole entry, looked up): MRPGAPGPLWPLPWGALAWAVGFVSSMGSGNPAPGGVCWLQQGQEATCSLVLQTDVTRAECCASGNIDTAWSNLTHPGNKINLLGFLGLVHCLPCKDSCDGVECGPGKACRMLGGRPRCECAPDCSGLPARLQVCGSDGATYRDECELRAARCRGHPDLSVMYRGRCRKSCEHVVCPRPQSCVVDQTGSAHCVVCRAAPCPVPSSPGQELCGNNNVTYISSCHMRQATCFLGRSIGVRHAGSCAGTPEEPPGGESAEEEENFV
# [19] = target: Dickkopf-related protein 1 (Homo sapiens) (UniProt O94907); assay: small molecules binding DKK1 protein – biochemical, small-molecule microarray, 635 nm fluorescence scan, primary screen (AID 1106); details: higher = more signal;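 further: score merges emission near 667 nm with signal to noise over three replicate slides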
# Chain of Dickkopf-related protein 1 (Homo sapiens) (O94907 whole entry, looked up): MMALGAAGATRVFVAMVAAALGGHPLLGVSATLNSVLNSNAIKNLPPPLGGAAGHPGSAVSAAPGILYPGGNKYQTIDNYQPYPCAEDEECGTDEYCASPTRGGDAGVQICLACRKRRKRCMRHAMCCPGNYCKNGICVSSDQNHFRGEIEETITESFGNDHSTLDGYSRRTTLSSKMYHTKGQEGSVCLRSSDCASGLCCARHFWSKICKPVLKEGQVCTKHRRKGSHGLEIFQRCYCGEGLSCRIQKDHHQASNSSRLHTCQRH
# [20] = system: Inhibin beta A chain (activin A); assay: small molecules binding activin A – biochemical, small-molecule microarray, 635 nm fluorescence scan, primary screen (AID 1107); details: INHBA, higher = more signal;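 further: mouse activin A protein probed at 4.33 µg/mL on printed slides; score merges bound-protein fluorescence near 667 nm with spot signal-to-noise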
Compound,composite z-score [1],z-score [2],z-score [3],z-score [4],composite z-score [5],z-score [6],composite z-score [7],composite z-score [8],composite z-score [9],composite z-score [10],composite z-score [11],composite z-score [12],composite z-score [13],z-score [14],composite z-score [15],composite z-score [16],composite z-score [17],composite z-score [18],composite z-score [19],composite z-score [20]
CCOC(=O)CCN1C(=O)[C@H]2[C@@H]3C(=CC[C@H]2C1=O)C(=O)[C@H]1O[C@H]1[C@H]3O,-0.571,0.151 (inactive),0.0483 (inactive),-0.384 (inactive),-0.0261,-0.518 (inactive),-0.27,-0.861,-1.75,-0.122,1.1,-0.33,-0.291,6.66 (inactive),-0.632,-0.837,-0.0633,-1.16,-0.324,-0.483
CC(C)CON=C1C[C@@H](O)[C@@H](O)[C@@H]2[C@@H]3C(=O)N([C@@H](C)c4ccccc4)C(=O)[C@@H]3CC[C@@H]12,-0.413,0.281 (inactive),0.603 (inactive),-0.188 (inactive),0.246,0.3 (inactive),0.224,0.347,0.114,-0.0286,-0.201,0.083,0.767,0.226 (inactive),0.266,-0.0708,0.191,-0.279,-0.24,0.467
CCN1C(=O)[C@H]2[C@H]3[C@H](O)[C@H](O)CC(=NO[C@H](C)c4cn([C@H](CO)Cc5ccccc5)nn4)[C@@H]3CC[C@H]2C1=O,1.4,-0.444 (inactive),0.121 (inactive),-0.371 (inactive),1.59,0.607 (inactive),-0.207,0.496,0.89,-0.0132,0.955,0.245,-0.681,-0.05 (inactive),0.869,0.978,0.587,1.05,0.553,-0.802
CSCC[C@@H]1NC(=O)CC=C[C@@H](C)COC(=O)[C@H](C)COC1=O,1.53,-2.12 (inactive),-1.99 (inactive),-0.894 (inactive),-0.265,0.453 (inactive),-0.295,2.11,0.883,0.702,0.926,-0.641,-2.03,-0.841 (inactive),1.49,0.781,1.67,1.23,2.31,-2.83
COc1ccc(-c2cnnc(CCCn3ccnc3-c3ccccc3)n2)cc1,0.576,-0.128 (inactive),-0.513 (inactive),1.36 (inactive),0.662,0.222 (inactive),-0.125,0.592,0.876,0.137,0.442,0.0096,-0.592,-1.04 (inactive),0.7,0.7,0.929,1.37,1.02,0.327
